# PubChem BioAssay (NCI)
# Several values for one entry are separate records, joined by “and”; a condition that tells them apart may be missing. Equal entries are not always repeated. The panel holds about 83,000 compounds, 20% with a hit somewhere; the sample as a whole holds those more often.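 The endpoint reported here, percent growth, reads 100 for growth as untreated, 0 for no net growth and -100 for all cells dead.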 Unmarked numbers belong to inactive results. Activity calls are given as the source filed them. The calls were made as follows: active = growth percent below 10; inactive = the rest.
# Tested on: MDA-MB-468 breast
# Experiment: NCI-60 one-dose screen, 48 h (100 = growth as untreated, 0 = no growth, -100 = all killed)
# Conditions: 10 µM unless noted
row,Structure (SMILES),growth
1,CCCC(C)(C)c1ccc2c(c1)OC(C)(C)[C@@H]1CC=C(C)C[C@@H]21,97.6%
2,O=C1NC(=O)C(CN2C(=O)C3(c4ccccc42)[C@H](Cl)C(=O)N3c2ccccc2)C(=O)N1 (some centres not stated),-23.1% (active)
3,CCCCN1CCCC[C@@H]1C(=O)N[C@H](C(=O)N(C)[C@H](C[C@@H](OC(C)=O)c1nc(C(=O)NC2CCC(C(=O)OC)CC2)cs1)C(C)C)C(C)C (some centres not stated),17.4%
4,COC(=O)[C@@H](C)C[C@H](Cc1ccccc1)NC(=O)c1nc([C@@H](C[C@H](C(C)C)N(C)C(=O)[C@@H](NC(=O)[C@H]2CCCCN2C)C(C)C)OC(C)=O)sc1C,53.2%
5,COc1ccc(O)c2c(=O)c3c(OC)cc4c(c3oc12)[C@@H]1C=CO[C@@H]1O4,-63.2% (active)
6,O=C(NCCNC(=O)c1ccc([As](O)O)cc1)c1ccc([As](O)O)cc1,82.2%
7,COc1cccc2c1C(=O)c1c(O)c3c(c(O)c1C2=O)CC(O)(/C(C)=N/NC(=O)CCC(=O)N/N=C(\C)C1(O)Cc2c(O)c4c(c(O)c2C(OC2CC(N)C(O)C(C)O2)C1)C(=O)c1c(OC)cccc1C4=O)CC3OC1CC(N)C(O)C(C)O1 (configuration not stated),-35.7% [5 µM] (active)
8,CC(C)=CCC/C(C)=C/C=N\N=C(/N)N[N+](=O)[O-],103%
9,CNC(=O)Oc1ccc2c(c1)OCO2,94.6%
10,O=C1NC(=O)C(=Cc2ccccc2)C(=O)N1,96.4% and 115%
11,C#COc1cccc(Nc2ncnc3cc(NC(=O)CF)ccc23)c1,80.2% [6.25 µM]
12,CC1=C[C@H]2O[C@@H]3C[C@H]4OC(=O)/C=C\C=C\[C@H]([C@@H](C)O)OCC[C@@H](C)[C@H](O)C(=O)OC[C@@]2(CC1)[C@]4(C)[C@]31CO1,-66.7% (active)
13,CC(=O)O[C@H]1CC[C@H]2[C@@H]3CC=C4c5nc(-c6ccccc6)sc5CC[C@]4(C)[C@H]3CC[C@]12C,57.2%
14,CC(C)(C)[Si](C)(C)OC1[C@@H](O[Si](C)(C)C(C)(C)C)[C@@H](CNC(=O)NC(=O)CF)O[C@H]1n1cnc2c(NC(=O)Nc3ccccc3)ncnc21 (some centres not stated),90.5%
15,C[C@]12CCc3sc(Nc4ccc(F)cc4F)nc3C1=CC[C@@H]1[C@@H]2CC[C@]2(C)C(=O)CC[C@@H]12,23.3%
16,S=P(Nc1ccccc1)(Nc1ccccc1)c1ccccc1,127%

row,Structure (SMILES),growth
1,N/C(=N\N=C\c1ccc(-c2ccccc2)cc1)N[N+](=O)[O-],20%
2,O=C1C=C(N2CC2)c2ccccc2C1=O,24.6%
3,COc1ccc(/C=C(/C(=O)N2CCCC2)c2cc(OC)c(OC)c(OC)c2)cc1N,-4.72% (active)
4,CCOc1ccc(C(O)CN(C)Cc2ccccc2)cc1Cl (configuration not stated),100%
5,O=C(CCl)NCNC(=O)CCl,96.8%
6,CNC(=O)Oc1ccccc1-c1ccccc1,113%
7,C1CCC([PH+](C2CCCCC2)C2CCCCC2[PH+](C2CCCCC2)C2CCCCC2)CC1.O=C(C1[CH-]CCCC1)C1CCCC[N-]1.[Au] (configuration not stated),-40.3% (active)
8,O=[N+]([O-])c1c(Br)sc(Br)c1[N+](=O)[O-],1.55% (active)
9,O=C(O)c1ccc(=O)[nH]c1,95.8% and 102%
10,[Cl][Hg][n]1cnc2c(Cl)c(Cl)c(Cl)cc21,115%
11,CC(=O)O[C@H](C[C@H](C(C)C)N(C)C(=O)[C@@H](NC(=O)[C@H]1CCCCN1C)C(C)C)c1nc(C(=O)N[C@@H](Cc2ccccc2)C[C@H](C)C(=O)O)c(CCOCc2ccccc2)s1,1.12% (active)
12,Cc1c(C)c([N+](=O)[O-])c(C)c(C)c1[N+](=O)[O-],95.2%
13,CCOCC1(CCc2ccccc2)C(=O)NC(=S)NC1=O,119%
14,CC[C@H](C)[C@H](NC(=O)[C@H]1CCCCN1C)C(=O)N(C)[C@H](C[C@@H](O)c1nc(C(=O)N[C@@H](Cc2ccccc2)C[C@H](C)C(=O)O)cs1)C(C)C,70.1%
15,CN1C(=O)[C@]23SSC1(C)C(=O)N2[C@H]1Nc2ccccc2C1([C@@]12c4ccccc4N[C@@H]1N1C(=O)C4(C)SS[C@]1(C(=O)N4C)[C@H]2O)[C@@H]3O (some centres not stated),-88.9% (active)
16,CCCCCCCCCCCCCCCCCCOc1ccccc1COP(=O)(O)OOCC[N+](C)(C)C,-40.1% (active)
